Measured values taken from publication PMC5540273 (PLoS ONE, 2017).

Tests used:
Conditions in all cases: concentration: 1 μM,replicates: in singlicate; n = 1
ERK1 = system: T1, ERK1
T1 construct: gene MAPK3

ERK2 = system: T2, ERK2
T2 construct: gene MAPK1

ERK3 = system: T3, ERK3
T3 construct: gene MAPK6

ERK4 = system: T4, ERK4
T4 construct: gene MAPK4

ERK5 = system: T5, ERK5
T5 construct: gene MAPK7

ERK8 = system: T6, ERK8
T6 construct: gene MAPK15

ERN1 = system: ERN1
FAK = system: T7, FAK
T7 construct: gene PTK2

FER = system: FER
FES = system: FES
FGFR1 = system: FGFR1
FGFR2 = system: FGFR2
FGFR3 = system: FGFR3
FGFR4 = system: FGFR4
FGR = system: FGR
FLT1 = system: FLT1
FLT3-autoinhibited = system: FLT3-autoinhibited
FLT3 = system: FLT3
FLT4 = system: FLT4
FRK = system: FRK
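Note: KINOMEscan kinase panel screen.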

| SMILES | %Inh (ERK1) | %Inh (ERK2) | %Inh (ERK3) | %Inh (ERK4) | %Inh (ERK5) | %Inh (ERK8) | %Inh (ERN1) | %Inh (FAK) | %Inh (FER) | %Inh (FES) | %Inh (FGFR1) | %Inh (FGFR2) | %Inh (FGFR3) | %Inh (FGFR4) | %Inh (FGR) | %Inh (FLT1) | %Inh (FLT3-autoinhibited) | %Inh (FLT3) | %Inh (FLT4) | %Inh (FRK) |
| --- | --- | --- | --- | --- | --- | --- | --- | --- | --- | --- | --- | --- | --- | --- | --- | --- | --- | --- | --- | --- |
| O=C(Nc1ccc(Oc2ccc3nc(NC(=O)C4CC4)cn3n2)c(F)c1)c1cccn(-c2ccccc2)c1=O | 0% | 10% | 0% | 5% | 21% | 9% | 0% | 13% | 37% | 13% | 0% | 9% | 11% | 6% | 73% | 98.3% | 43% | 98.2% | 99.4% | 45% |
| CCn1c(-c2nonc2N)nc2cncc(Br)c21 [SB-738004] | 0% | 6% | 0% | 19% | 6% | 0% | 19% | 9% | 10% | 8% | 3% | 69% | 24% | 2% | 17% | 21% | 53% | 0% | 19% | 0% |
| NC(=O)c1ccc(-c2cc3ncnc(SCC(=O)O)c3s2)cc1 | 0% | 4% | 0% | 0% | 0% | 63% | 0% | 0% | 0% | 16% | 0% | 0% | 0% | 0% | 14% | 4% | 2% | 20% | 0% | 0% |
| COc1ccc(Nc2nccc(N3CCC(NC(=O)c4cccc(C#N)c4)C3)n2)cc1 (stereo not drawn) [GSK1379730] | 1% | 26% | 0% | 0% | 0% | 30% | 0% | 0% | 27% | 0% | 13% | 19% | 4% | 6% | 0% | 24% | 0% | 18% | 22% | 0% |
| O=C(NOCC1CC1)c1cc(Br)c(F)c(F)c1Nc1ccc(I)cc1Cl | 0% | 0% | 0% | 0% | 0% | 8% | 0% | 0% | 11% | 0% | 0% | 1% | 0% | 0% | 0% | 0% | 0% | 0% | 0% | 0% |
| Cc1ccc(CC(=O)N2CCc3cc(-c4cn(C)c5ncnc(N)c45)ccc32)cc1 [GSK2634758] | 12% | 6% | 0% | 0% | 0% | 0% | 11% | 0% | 19% | 0% | 14% | 14% | 2% | 0% | 37% | 32% | 0% | 40% | 0% | 0% |
| C[C@@H](Oc1cc(-n2cnc3cc(-c4cnn(C)c4)ccc32)sc1C(N)=O)c1ccccc1Cl [GSK580432] | 0% | 0% | 10% | 10% | 0% | 64% | 3% | 0% | 38% | 18% | 91.9% | 89% | 92.7% | 38% | 72% | 87% | 28% | 99.4% | 99.8% | 12% |
| Cn1ccc2ncnc(Oc3ccc(NC(=O)Nc4cccc(C(F)(F)F)c4)c(F)c3)c21 | 0% | 19% | 0% | 14% | 11% | 74% | 0% | 34% | 28% | 0% | 0% | 14% | 5% | 3% | 3% | 98.9% | 38% | 98% | 99.9% | 85% |
| FC(F)(F)c1cc(Br)cc(Nc2nccc(-c3cnn4ncccc34)n2)c1 [GW810578] | 0% | 25% | 16% | 0% | 0% | 99.5% | 59% | 18% | 0% | 0% | 4% | 0% | 0% | 77% | 16% | 30% | 70% | 95.7% | 6% | 0% |
